Experiments:
Experiment in all cases: universal protein binding microarray (PBM); transcription factors of Arabidopsis thaliana; high values mean tight binding
Details in all cases: protein: recombinant; tags: GST; chain copies: 2; dsDNA, one strand shown
[1] = target: T1, GST-ANAC092(1-176) (Arabidopsis thaliana, UniProt Q9FKA0 1-176)
T1 sequence: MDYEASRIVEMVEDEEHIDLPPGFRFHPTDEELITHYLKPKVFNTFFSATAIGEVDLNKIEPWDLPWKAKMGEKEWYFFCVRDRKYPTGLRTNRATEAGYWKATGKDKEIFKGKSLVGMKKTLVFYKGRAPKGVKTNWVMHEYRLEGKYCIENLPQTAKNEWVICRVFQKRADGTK
In short: (§1)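 GST-tagged proteins (NAC-domain, full-length or DNA-binding-domain) were induced in cells, with zinc acetate supplied for zinc-finger proteins, then purified on glutathione–Sepharose 4B. Each was tested in duplicate at 200 to 500 nM final on custom all-10-mer Agilent 4 × 180K arrays rendered double-stranded by primer extension. The binding value is the normalised enrichment score (E-score) across gapped and ungapped 8-mers.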

[2] = target: GST-NTL6(1-168) (Arabidopsis thaliana, UniProt Q9SCK6 1-168)
GST-NTL6(1-168), sequence (Q9SCK6 1-168): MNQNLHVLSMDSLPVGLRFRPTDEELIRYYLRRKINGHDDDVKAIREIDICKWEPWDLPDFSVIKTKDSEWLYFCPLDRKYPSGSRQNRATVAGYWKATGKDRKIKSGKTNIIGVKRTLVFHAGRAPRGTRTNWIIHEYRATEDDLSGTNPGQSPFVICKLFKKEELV
In short: as §1

[3] = target: T2, GST-ANAC019 NAC domain (Arabidopsis thaliana, UniProt Q9C932 14-162)
T2 sequence: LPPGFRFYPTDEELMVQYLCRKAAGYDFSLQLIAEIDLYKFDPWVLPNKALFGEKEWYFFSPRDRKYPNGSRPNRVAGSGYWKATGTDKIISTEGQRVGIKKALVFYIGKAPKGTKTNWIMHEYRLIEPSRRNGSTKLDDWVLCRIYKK
In short: as §1

[4] = target: T3, GST-ANAC055(1-171) (Arabidopsis thaliana, UniProt Q9LDY8 1-171)
T3 sequence: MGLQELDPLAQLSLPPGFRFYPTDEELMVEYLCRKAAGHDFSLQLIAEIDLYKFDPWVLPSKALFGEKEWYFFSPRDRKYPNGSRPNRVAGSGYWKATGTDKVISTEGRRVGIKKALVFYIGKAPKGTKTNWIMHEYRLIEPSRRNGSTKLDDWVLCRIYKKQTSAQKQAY
In short: as §1

[5] = target: T4, GST-ATAF1 NAC domain (Arabidopsis thaliana, UniProt Q39013 7-158)
T4 sequence: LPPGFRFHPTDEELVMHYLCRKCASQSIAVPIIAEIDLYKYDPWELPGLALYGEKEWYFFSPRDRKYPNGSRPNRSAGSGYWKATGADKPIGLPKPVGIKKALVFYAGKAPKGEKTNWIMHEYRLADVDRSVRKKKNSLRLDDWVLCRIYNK
In short: as §1

[6] = target: T5, GST-ANAC092(1-285) full length (Arabidopsis thaliana, UniProt Q9FKA0 1-285)
T5 sequence: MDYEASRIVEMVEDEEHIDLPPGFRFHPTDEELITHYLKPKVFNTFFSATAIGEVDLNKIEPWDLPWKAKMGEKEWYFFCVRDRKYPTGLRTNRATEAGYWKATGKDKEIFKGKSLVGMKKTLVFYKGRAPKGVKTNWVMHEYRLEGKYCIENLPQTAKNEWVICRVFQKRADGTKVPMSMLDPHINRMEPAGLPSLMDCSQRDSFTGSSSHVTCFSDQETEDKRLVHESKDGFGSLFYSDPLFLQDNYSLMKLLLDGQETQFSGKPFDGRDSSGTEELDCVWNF
In short: as §1

[7] = target: T6, GST-NAP(1-166) (Arabidopsis thaliana, UniProt O49255 1-166)
T6 sequence: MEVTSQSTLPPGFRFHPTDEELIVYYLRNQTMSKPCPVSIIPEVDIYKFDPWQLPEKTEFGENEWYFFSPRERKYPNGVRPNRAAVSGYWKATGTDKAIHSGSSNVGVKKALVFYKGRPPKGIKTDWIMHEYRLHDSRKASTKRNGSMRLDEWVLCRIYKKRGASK
In short: as §1

[8] = target: T7, GST-NST2(1-184) (Arabidopsis thaliana, UniProt Q9M274 1-184)
T7 sequence: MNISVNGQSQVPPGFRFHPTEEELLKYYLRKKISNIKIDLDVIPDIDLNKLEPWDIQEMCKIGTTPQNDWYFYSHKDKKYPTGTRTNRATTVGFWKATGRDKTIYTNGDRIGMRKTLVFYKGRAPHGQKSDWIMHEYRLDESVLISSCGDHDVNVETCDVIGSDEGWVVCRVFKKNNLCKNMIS
In short: as §1

[9] = target: T8, GST-NTL8 NAC domain (Arabidopsis thaliana, UniProt Q9XIN7 14-156)
T8 sequence: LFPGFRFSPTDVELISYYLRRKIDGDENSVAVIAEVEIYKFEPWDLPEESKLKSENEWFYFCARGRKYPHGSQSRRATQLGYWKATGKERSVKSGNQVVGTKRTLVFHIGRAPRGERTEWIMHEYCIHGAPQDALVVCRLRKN
In short: as §1

[10] = target: T9, GST-SND1(1-203) (Arabidopsis thaliana, UniProt Q9LPI7 1-203)
T9 sequence: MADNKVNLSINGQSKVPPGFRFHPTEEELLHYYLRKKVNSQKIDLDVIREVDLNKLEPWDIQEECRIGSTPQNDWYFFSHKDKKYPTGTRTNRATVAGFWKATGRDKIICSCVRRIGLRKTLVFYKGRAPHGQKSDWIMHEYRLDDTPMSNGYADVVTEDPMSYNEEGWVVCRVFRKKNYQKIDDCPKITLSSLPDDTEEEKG
In short: as §1

[11] = target: T10, GST-VND3 NAC domain (Arabidopsis thaliana, UniProt Q9FH59 12-162)
T10 sequence: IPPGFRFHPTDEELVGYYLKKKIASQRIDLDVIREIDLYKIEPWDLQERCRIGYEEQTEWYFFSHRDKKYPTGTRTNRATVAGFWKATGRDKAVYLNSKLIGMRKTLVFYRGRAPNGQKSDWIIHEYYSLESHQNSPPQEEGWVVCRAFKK
In short: as §1

[12] = target: T11, GST-VND7 NAC domain (Arabidopsis thaliana, UniProt Q9C8W9 9-158)
T11 sequence: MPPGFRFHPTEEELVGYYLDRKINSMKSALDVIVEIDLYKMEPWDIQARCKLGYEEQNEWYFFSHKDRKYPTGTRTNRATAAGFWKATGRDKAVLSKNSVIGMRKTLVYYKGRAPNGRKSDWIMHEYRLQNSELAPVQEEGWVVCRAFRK
In short: as §1

Sequence	binding signal [1]	binding signal [2]	binding signal [3]	binding signal [4]	binding signal [5]	binding signal [6]	binding signal [7]	binding signal [8]	binding signal [9]	binding signal [10]	binding signal [11]	binding signal [12]
ACGTTACT	0.435 E-score	0.0863 E-score	0.287 E-score	0.155 E-score	0.282 E-score	0.439 E-score	0.249 E-score	0.268 E-score	0.233 E-score	0.434 E-score	0.259 E-score	0.326 E-score
CGAGGAAA	0.0746 E-score	0.138 E-score	0.0533 E-score	0.139 E-score	0.152 E-score	0.131 E-score	0.0581 E-score	0.0987 E-score	0.442 E-score	0.17 E-score	0.155 E-score	0.173 E-score
ATTGAGTA	0.329 E-score	0.135 E-score	0.143 E-score	0.176 E-score	0.251 E-score	0.365 E-score	0.0897 E-score	0.312 E-score	0.129 E-score	0.404 E-score	0.282 E-score	0.258 E-score
TGCCGTAA	0.432 E-score	0.114 E-score	0.448 E-score	0.408 E-score	0.436 E-score	0.433 E-score	0.402 E-score	0.328 E-score	0.324 E-score	0.457 E-score	0.437 E-score	0.449 E-score
GTTGCGTA	0.486 E-score	0.184 E-score	0.461 E-score	0.431 E-score	0.415 E-score	0.49 E-score	0.477 E-score	0.465 E-score	0.216 E-score	0.495 E-score	0.452 E-score	0.466 E-score
TTACGCAA	0.484 E-score	0.18 E-score	0.447 E-score	0.335 E-score	0.375 E-score	0.484 E-score	0.442 E-score	0.437 E-score	0.18 E-score	0.495 E-score	0.457 E-score	0.468 E-score
GCAAGGAA	0.345 E-score	0.418 E-score	0.185 E-score	0.211 E-score	0.18 E-score	0.371 E-score	0.133 E-score	0.175 E-score	0.431 E-score	0.276 E-score	0.187 E-score	0.229 E-score
TACGCAAA	0.469 E-score	0.104 E-score	0.385 E-score	0.315 E-score	0.323 E-score	0.469 E-score	0.355 E-score	0.393 E-score	0.0978 E-score	0.473 E-score	0.405 E-score	0.334 E-score
GTACGAAA	0.38 E-score	0.184 E-score	0.267 E-score	0.274 E-score	0.24 E-score	0.413 E-score	0.247 E-score	0.285 E-score	0.116 E-score	0.277 E-score	0.294 E-score	0.196 E-score
GTAAGGAA	0.259 E-score	0.486 E-score	0.23 E-score	0.193 E-score	0.239 E-score	0.29 E-score	0.268 E-score	0.271 E-score	0.392 E-score	0.35 E-score	0.231 E-score	0.236 E-score
ACGCAACA	0.473 E-score	0.0917 E-score	0.408 E-score	0.35 E-score	0.292 E-score	0.484 E-score	0.399 E-score	0.4 E-score	0.0984 E-score	0.467 E-score	0.347 E-score	0.406 E-score
GTTACTTA	0.306 E-score	0.461 E-score	0.0988 E-score	0.117 E-score	0.256 E-score	0.374 E-score	0.113 E-score	0.25 E-score	0.286 E-score	0.41 E-score	0.263 E-score	0.248 E-score
ACGAGAAA	0.249 E-score	0.265 E-score	0.324 E-score	0.419 E-score	0.184 E-score	0.141 E-score	0.206 E-score	0.188 E-score	0.124 E-score	0.151 E-score	0.276 E-score	0.302 E-score
